{
  "source": "PubChem BioAssay AID624206",
  "about": "(National Center for Advancing Translational Sciences (NCATS), 2012)",
  "note": "Calls of active or inactive are those of the source. Calls come from the whole dose curve; as a rule, active = well fitted curve in the direction sought with a large enough effect; inconclusive = small, poorly fitted or top-dose-only effect, or another doubt; inactive = no such curve, though single readings can be large or run the other way.",
  "data": [
    {"assay": "Quantitative high throughput screen to test cell viability of anti-malarial compounds targeting the delayed death phenotype.", "settings": "HepG2 viability, CellTiter-Glo luminescence, 48 h", "excerpt": "NIH Molecular Libraries Probe Production Network [MLPCN] NIH Chemical Genomics Center [NCGC] MLPCN Grant: R21 NS059500 Assay Provider: David Fidock and Eric Ekland, Columbia University The goal of this screen is to measuer the cytoxoxicity (against HepG2 cell line) of a set of anti-malarial compounds that target the delayed death pheonotype, by inhibiting the development of the apicoplast in the malarial parasite Plasmodium falciparum (described below) The biochemical processes that make this organelle essential for erythrocytic stage parasites are not well understood. However, antibiotics, such as azithromycin and tetracycline, which target the apicoplast translational machinery, have a potent antimalarial effect. […] We have developed a cell-based assay that measures parasite growth based on the expression of an integrated copy of a firefly luciferase reporter. To detect small molecules that cause this 'delayed death' phenotype, erythrocytes infected with the luciferase-expressing parasites were incubated with compounds for either one or two generations, corresponding to 48 and 96 hours, respectively. Compounds that inhibit parasite growth in the second generation, but not the first, should be enriched in antimalarials that target the apicoplast. Growth inhibition is detected by a decrease in luciferase activity\nCells were plated at a density of 2000 cells/well/5uL in 1536 well white tissue culture plate with culture medium. Triplicate plates were prepared. Plates were incubated at 37C, 5% CO2 for 5 hours and then 23nL of compounds and positive control were transferred to the assay plates. Tetraoctylammonium bromide was added as a positive control. Plates were then incubated at 37C, 5% CO2 for 48 hours. 5 uL of CellTitler-Glo buffer was added to each well and then incubated for 30 min at room temperature. Luminescence was measured using ViewLux (1 second, slow, 2X).", "values": [
      {"smiles": "Cc1sc2nc[nH]c(=O)c2c1-c1ccc(Cl)cc1", "max response": "3.87% (inactive)"},
      {"smiles": "CC(=O)NC[C@@H]1CN(c2ccc(N3CCOCC3)c(F)c2)C(=O)O1", "max response": "12.4% (inactive)"},
      {"smiles": "Cc1ccc(CN2CCC(n3nccc3NC(=O)c3ccccc3C)CC2)o1", "max response": "13.2% (inactive)"}
    ]}
  ]
}
